# From the supplement of paper PMC11732987, “Enantioselective OTUD7B fragment discovery through chemoproteomics screening and high-throughput optimisation” (Communications Chemistry, 2025)
# Unmarked numbers belong to inactive results.
# Target: USP14 (UniProt P54578)
# Experiment: log2 ratio of Biotin-Ahx-Ub-VS probe labelling (fragment/DMSO); higher = less target engagement (more negative = stronger competition), active = hit call of the paper (q ≤ 0.05, log2 ratio ≤ -1)
# Settings: compound concentration: 200 uM; treatment time: 3 h
# Protocol: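 Competitive ABPP in HEK293T cell lysate. Lysates were treated with each chloroacetamide fragment at 200 µM for 3 h, then with Biotin-Ahx-Ub-VS (0.5 µM, 1 h), NeutrAvidin-enriched and analysed by diaPASEF LC-MS/MS. Protein LFQ was median-normalised; average log2 ratio is fragment/DMSO from an unpaired t-test (n=3 treated, n=44 DMSO). Hits: q ≤ 0.05, log2 ratio ≤ -1, unique peptides ≥ 2.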
# USP14, sequence (P54578 whole entry, the tested form may be a part): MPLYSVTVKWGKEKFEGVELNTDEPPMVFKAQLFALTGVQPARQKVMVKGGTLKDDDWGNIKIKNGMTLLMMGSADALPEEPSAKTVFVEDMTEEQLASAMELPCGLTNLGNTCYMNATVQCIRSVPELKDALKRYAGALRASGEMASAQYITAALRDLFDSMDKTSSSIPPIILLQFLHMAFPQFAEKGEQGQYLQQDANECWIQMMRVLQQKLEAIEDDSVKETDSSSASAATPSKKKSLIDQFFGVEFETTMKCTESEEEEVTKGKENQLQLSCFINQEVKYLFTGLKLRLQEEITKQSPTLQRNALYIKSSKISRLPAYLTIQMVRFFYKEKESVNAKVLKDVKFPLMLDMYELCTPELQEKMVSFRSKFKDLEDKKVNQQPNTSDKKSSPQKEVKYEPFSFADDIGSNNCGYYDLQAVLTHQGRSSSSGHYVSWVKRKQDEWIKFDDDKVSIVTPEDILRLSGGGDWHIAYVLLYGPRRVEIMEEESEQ
row,Structure (SMILES),log2 ratio of Biotin-Ahx-Ub-VS probe labelling
1,O=C(CCl)N1CCC(C(=O)N2CCCCCC2)CC1,-0.204
2,Cc1cnc2[nH]cc(CCNC(=O)CCl)c2c1,-0.111
3,Cl.O=C(CN1CCN(C(=O)CCl)CC1)Nc1ccc(F)cc1,-0.0648
4,Cc1cccc(NC(=O)[C@@H]2CCCN2C(=O)CCl)n1,-0.519
5,O=C(CCl)N1CCc2sccc2C1,-0.619
6,Cl.Cn1ncc2c1CCCC2NC(=O)CCl (stereo not given),-0.227
7,O=C(CCl)N1CCc2ccccc2C(O)C1 (stereo not given),-0.255
8,COc1ccc(C2CCCN2C(=O)CCl)c(OC)c1 (stereo not given),-0.545
9,Cc1ccc(CNC(=O)CCl)nc1C.Cl,-0.372
10,CC(O)CC1CCN(C(=O)CCl)CC1 (stereo not given),-0.442
11,CC1Cc2ccccc2N1C(=O)CCl (stereo not given),-0.771
12,Cl.O=C(CCl)NCc1ccnc(Oc2ccccc2F)c1,-0.153
13,Cc1cccc(N(CCC#N)C(=O)CCl)c1C,0.0267
14,O=C(CCl)N1CCC(C(O)c2ccc(F)cc2)CC1 (stereo not given),-0.0836
15,Cc1ccc2nnc(CNC(=O)CCl)n2c1,0.17
16,CN(C(=O)CCl)c1nc2ccccc2s1,-0.178
17,O=C(CCl)NCc1ccc(N2CCOCC2)nc1,-0.262
18,O=C(CCl)Nc1cc2c(cc1Cl)OCCCO2,0.135
19,Cc1noc(C)c1CNC(=O)CCl,-0.561
20,O=C(CCl)NCc1noc(C2CC2)n1,-0.284

row,Structure (SMILES),log2 ratio of Biotin-Ahx-Ub-VS probe labelling
1,Cl.Cn1cnc2cc(CNC(=O)CCl)ccc21,-0.222
2,O=C(CCl)N1CCC(OCc2ccccc2F)CC1,0.0975
3,Cc1conc1C1CN(C(=O)CCl)C1,-1.12 (active)
4,CCC(NC(=O)CCl)c1ccc(Cl)cc1 (stereo not given),-0.332
5,Cl.Cn1nccc1C(NC(=O)CCl)c1ccccc1 (stereo not given),-0.0812
6,CS(=O)(=O)c1ccc(NC(=O)CCl)cc1,0.0136
7,Cc1cccc(C)c1NC(=O)CCl,-0.289
8,Cl.O=C(CCl)N1CCc2ncncc2C1,-0.0964
9,COc1ccc(-c2csc(NC(=O)CCl)n2)cc1,-0.0511
10,CN1c2ccccc2C(NC(=O)CCl)CS1(=O)=O (stereo not given),-0.335
11,CN(C)C(=O)c1ccc(CNC(=O)CCl)cc1,0.0549
12,O=C(CCl)N1CCCCC12CCOCC2,-0.559
13,O=C(CCl)NCCc1ccc2c(c1)OCCO2,-0.579
14,O=C(CCl)N1CCC(c2ccn[nH]2)C1 (stereo not given),-0.0963
15,O=C(CCl)NCc1cccc(N2CCCC2=O)c1,-0.0996
16,O=C(CN1CCN(C(=O)CCl)CC1)Nc1cccc(F)c1,-0.0714
17,O=C(CCl)N1CCOCC1C1CC1 (stereo not given),-0.212
18,O=C(CCl)N1CCc2[nH]c3ccccc3c2C1,-1.05 (active)
19,CNC(=O)Cn1cc(NC(=O)CCl)cn1,-0.154
20,C/C(=C\CNC(=O)CCl)c1cnn(C)c1.Cl,-0.247
